Data published in PubChem BioAssay AID2283109 (EPA ToxCast).
Where “and” joins values, the source holds several entries; their conditions need not be identical. Equal values may be shown once. Calls of active or inactive are those of the source. Rule for the calls: active = hit-call score of the fitted dose curve at least 0.9, where 1 is the maximum; inactive = score below 0.9.

Biological target: human CYP3A5, CYP3A5 (gene 1577) (UniProt P20815)
Test: NVS_ADME_hCYP3A5: NovaScreen (NVS) CYP450-related Enzyme Activity (ADME) Assay for human CYP3A5
Description: NVS_ADME_hCYP3A5 is a biochemical, single-readout assay that uses extracted gene-proteins in a cell-free assay. Measurements were taken 0.5 hour after chemical dosing in a 96-well plate.NVS_ADME_hCYP3A5 is one of one assay component(s) measured or calculated from the NVS_ADME_hCYP3A5 assay. It is designed to make measurements of enzyme activity, a form of enzyme reporter, as detected with fluorescence intensity signals by Fluorescence technology.Data from the assay component NVS_ADME_hCYP3A5 was analyzed into 1 assay endpoint. This assay endpoint, NVS_ADME_hCYP3A5, was analyzed in the positive analysis fitting direction relative to Acetonitrile as the negative control and baseline of activity. Using a type of enzyme reporter, loss-of-signal activity can be used to understand changes in the enzymatic activity as they relate to the gene CYP3A5. Furthermore, this assay endpoint can be referred to as a primary readout, because this assay has produced […] where this one serves a enzymatic activity function. To generalize the intended target to other relatable targets, this assay endpoint is annotated to the cyp intended target family, where the subfamily is xenobiotic metabolism. […]

Sequence of human CYP3A5, CYP3A5 (gene 1577) (P20815 whole entry, looked up): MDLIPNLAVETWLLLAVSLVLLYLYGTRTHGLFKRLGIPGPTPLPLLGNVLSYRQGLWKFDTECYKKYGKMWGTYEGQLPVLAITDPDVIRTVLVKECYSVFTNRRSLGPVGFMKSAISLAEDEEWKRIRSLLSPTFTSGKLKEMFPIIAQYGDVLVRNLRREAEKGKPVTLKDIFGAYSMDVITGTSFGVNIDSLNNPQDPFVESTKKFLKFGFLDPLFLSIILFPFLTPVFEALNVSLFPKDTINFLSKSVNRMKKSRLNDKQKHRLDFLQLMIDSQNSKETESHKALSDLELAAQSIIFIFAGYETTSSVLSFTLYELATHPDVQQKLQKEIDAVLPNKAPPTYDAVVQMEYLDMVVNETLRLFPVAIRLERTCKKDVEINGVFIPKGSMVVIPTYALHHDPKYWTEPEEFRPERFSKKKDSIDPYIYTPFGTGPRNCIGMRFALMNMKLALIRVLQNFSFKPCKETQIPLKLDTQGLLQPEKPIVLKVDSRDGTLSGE

C#C[C@]1(O)CC[C@H]2[C@@H]3CCc4cc(O)ccc4[C@H]3CC[C@@]21C
AC50: 1.84 µM (active) and 3.89 µM (active) and 1.71 µM (active)
